Results from the supplement of paper PMC6089552.
The campaign covered roughly 3,200 compounds. About 300 (9.4%) showed activity. The full list was thinned out, with actives kept by preference.

Tested on: A673/TR/shEF
Assay: cell viability (LOESS-normalised, relative to median of negative controls) (log2 ratio); higher = more viable cells (less compound effect), active = hit call of the paper (over 3 MAD below the median)
Settings: treatment time: 72 h
In short: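 Viability of A673/TR/shEF Ewing sarcoma cells was determined by CellTiter-Glo luminescence. The cells, at 1,500 per well in 384-well plates, were grown with or without doxycycline from 24 h before compound addition to switch on EWS-FLI1 shRNA knockdown, then exposed for three days to library compounds at two or more concentrations or to DMSO controls. Signals were LOESS-corrected plate by plate, normalised to the negative-control median and log2-transformed.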

[1] = 0.103 µM, library screen: screen3, EWS-FLI1 expression: high (no doxycycline)
[2] = 0.103 µM, library screen: screen3, EWS-FLI1 expression: low (doxycycline-induced shRNA knockdown)
[3] = 0.308 µM, library screen: screen3, EWS-FLI1 expression: high (no doxycycline)
[4] = 0.308 µM, library screen: screen3, EWS-FLI1 expression: low (doxycycline-induced shRNA knockdown)
[5] = 0.926 µM, library screen: screen3, EWS-FLI1 expression: high (no doxycycline)
[6] = 0.926 µM, library screen: screen3, EWS-FLI1 expression: low (doxycycline-induced shRNA knockdown)
[7] = 2.8 µM, library screen: screen3, EWS-FLI1 expression: high (no doxycycline)
[8] = 2.8 µM, library screen: screen3, EWS-FLI1 expression: low (doxycycline-induced shRNA knockdown)
[9] = 8.3 µM, library screen: screen3, EWS-FLI1 expression: high (no doxycycline)
[10] = 8.3 µM, library screen: screen3, EWS-FLI1 expression: low (doxycycline-induced shRNA knockdown)
[11] = 25 µM, library screen: screen3, EWS-FLI1 expression: high (no doxycycline)
[12] = 25 µM, library screen: screen3, EWS-FLI1 expression: low (doxycycline-induced shRNA knockdown)
[13] = 0.25 µM, library screen: screen2, EWS-FLI1 expression: high (no doxycycline)
[14] = 0.25 µM, library screen: screen2, EWS-FLI1 expression: low (doxycycline-induced shRNA knockdown)
[15] = 2.5 µM, library screen: screen2, EWS-FLI1 expression: high (no doxycycline)
[16] = 2.5 µM, library screen: screen2, EWS-FLI1 expression: low (doxycycline-induced shRNA knockdown)
[17] = 0.25 µM, library screen: screen1, EWS-FLI1 expression: high (no doxycycline)
[18] = 0.25 µM, library screen: screen1, EWS-FLI1 expression: low (doxycycline-induced shRNA knockdown)
[19] = 2.5 µM, library screen: screen1, EWS-FLI1 expression: high (no doxycycline)
[20] = 2.5 µM, library screen: screen1, EWS-FLI1 expression: low (doxycycline-induced shRNA knockdown)
[21] = 0.025 µM, library screen: screen2, EWS-FLI1 expression: high (no doxycycline)
[22] = 0.025 µM, library screen: screen2, EWS-FLI1 expression: low (doxycycline-induced shRNA knockdown)
[23] = 25 µM, library screen: screen2, EWS-FLI1 expression: high (no doxycycline)
[24] = 25 µM, library screen: screen2, EWS-FLI1 expression: low (doxycycline-induced shRNA knockdown)

Measured: cell viability (log2)

CNC(=O)c1ccccc1Sc1ccc2c(/C=C/c3ccccn3)n[nH]c2c1
inactive: [1] -0.00228 | [2] 0.0386 | [3] 0.0978 | [4] 0.044 | [5] 0.0712 | [6] 0.145 | [7] 0.0241 | [8] 0.188 | [10] 0.195 | [12] -0.0147
active: [9] -0.181 | [11] -0.513

CNC(=O)c1cc2c(cn1)[nH]c1ccccc12
inactive: [13] 0.143 | [14] 0.0456 | [15] 0.152 | [16] 0.0711

CC(C)=CCC[C@@H](C)[C@H]1CC[C@@]2(C)C3=C(CC[C@]12C)[C@@]1(C)CC[C@H](O)C(C)(C)[C@@H]1CC3
inactive: [17] 0.101 | [18] -0.00557 | [19] 0.158 | [20] 0.0178

O=C(O)CCCCCCCn1ccnc1
inactive: [17] 0.124 | [18] 0.0433 | [19] 0.168 | [20] 0.0749

CC1=C(Cl)C(O)=C(Cl)C(=O)C12Oc1cc(O)c(Cl)c(C)c1C2=O (stereo not given)
inactive: [17] 0.065 | [18] 0.0174 | [19] 0.111 | [20] 0.157

CC(=O)OC12CCCC(C)(CCC3C1CC3(C)C)C2 (stereo not given)
inactive: [17] 0.0248 | [18] -0.0723 | [19] 0.116 | [20] -0.0213

CC(=O)OC1(C)CCC23CC1C(C)(C)[C@@H]2CC[C@H]3C (stereo not given in full)
inactive: [17] 0.0148 | [18] 0.0289 | [19] 0.15 | [20] 0.0585

Cc1nc(N)sc1-c1ccnc(Nc2ccc(N3CCOCC3)cc2)n1
inactive: [1] 0.0411 | [2] 0.00948 | [3] 0.0424 | [4] 0.0424 | [5] -0.0206 | [6] 0.0867 | [8] 0.0313 | [10] -0.083
active: [7] -0.219 | [9] -0.377 | [11] -0.478 | [12] -0.719

COc1cccc(CN2CCN(Cc3cccc([N+](=O)[O-])c3)CC2)c1
inactive: [17] 0.0814 | [18] 0.112

CC(C)c1c(O)ccc2c1CC[C@H]1[C@@](C)(CO)CCC[C@]21C
inactive: [17] 0.0632 | [18] 0.204 | [19] 0.124 | [20] 0.239

COC(=O)Nc1nc2ccc(Sc3ccccc3)cc2[nH]1
inactive: [21] 0.076 | [22] 0.0311 | [1] 0.039 | [2] 0.0842 | [17] 0.0605 | [18] 0.108 | [13] 0.237 | [14] 0.0195 | [3] 0.0857 | [4] 0.103 | [5] 0.0228 | [6] 0.0229 | [19] 0.101 | [20] 0.0874 | [15] 0.103 | [16] 0.0543 | [8] -0.0556
active: [7] -0.667 | [9] -1.42 | [10] -0.611 | [23] -2.26 | [24] -0.937 | [11] -1.77 | [12] -0.629

COc1ccc(NC(=O)/C(=C/c2cccs2)NC(=O)c2cccs2)cc1
inactive: [17] 0.0675 | [18] 0.0437 | [19] 0.0662 | [20] 0.0201

COC(=O)Nc1nc2ccc(C(=O)c3cccs3)cc2[nH]1
active: [17] -0.83 | [18] -0.22 | [13] -1.12 | [14] -0.105 | [19] -3.46 | [20] -1.25 | [15] -2.04 | [16] -0.699

CC(C(=O)O)c1ccc(C(=O)c2cccs2)cc1 (stereo not given)
inactive: [17] 0.0835 | [18] 0.0129 | [19] 0.155 | [20] -0.0021

COC(=O)c1ccccc1
inactive: [17] 0.0726 | [18] 0.05 | [19] 0.155 | [20] 0.0447

COC(=O)Nc1nc2ccc(C(=O)c3ccccc3)cc2[nH]1
active: [19] -1.65 | [20] -0.988 | [15] -2.05 | [16] -0.641 | [23] -3.34 | [24] -1
inactive: [21] 0.179 | [22] 0.0844 | [17] 0.0977 | [18] 0.025 | [13] 0.114 | [14] 0.0886
